Rows were chosen to be rich in hits. Some 6.5% of all compounds tested hit in one or more screens of this group.
TGFb SMAD3 inh: qHTS for Inhibitors of TGF-b | hit rate 1.2% among 410,000 | Potency, µM (series often up to 46.1 µM), usual class: inhibitors | HepG2 CAGA-GFP TGF-b/SMAD3 reporter, GFP fluorescence, 18 h; TGF-beta stimulated, 500 pg/mL final; note: nearly all actives have a fitted effect of over 65% in size
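Smad-responsive CAGA-GFP expression was quantified in HEPG2 cells exposed to compounds and 500 pg/mL final TGF-beta for 18 h at 37 degrees C; unstimulated wells defined full inhibition.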
HT1080-NT tox: qHTS for induction of synthetic lethality in tumor cells producing 2HG: qHTS for the HT-1080-NT fibrosarcoma cell line | HT-1080-NT fibrosarcoma viability, CellTiter-Glo ATP luminescence, 48 h | Potency, µM (highest dose often 46.1 µM), actives largely listed as cytotoxic | hit rate 1.6% among 360,000 | AID 686970, 2013;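 note: NT is the 2HG producing partner of a matched IDH1 knockdown line; nearly all actives have a fitted effect of over 55% in size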
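Toxicity toward the 2HG-producing NT line was scored as %Activity, normalised to DMSO and no-cell wells, from CellTiter-Glo luminescence after 48 hours' treatment.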
HT1080 IDH1KD tx: qHTS for induction of synthetic lethality in tumor cells producing 2HG: qHTS for the HT-1080-IDH1KD cell line. HT-1080 IDH1 knockdown viability, ATP luminescence, 48 h. Potency, µM (top dose mostly 46.1 µM), most hits filed as cytotoxic. hit rate 2% among 360,000
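IDH1KD HT-1080 cells, 750/well, RPMI + 5% FBS; compound pinned after 2 h settling; 48 h, 37 °C; CellTiter-Glo luminescence; % activity normalised to DMSO and no-cell wells; curves fitted, classed by r2 and efficacy.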
HepG2 tox: qHTS for Inhibitors of TGF-b: Cytotox Counterscreen | HepG2 CAGA-GFP viability, ATP luminescence, 18 h | Potency, µM (titrated, usually from 46.1 µM), usual class: cytotoxic | hit rate 0.76% among 410,000 | AID 588856, 2011
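HepG2 CAGA-GFP cells (1000/well, DMEM with 1% FBS) received compound, then TGF-beta at 500 pg/mL final, and were incubated 18 hours at 37 degrees C. Viability was read by CellTiter-Glo luminescence. Media-only wells were set as complete cell-killing and DMSO as no toxicity.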
IL-1B inflam inh: qHTS for Inhibitors of Inflammasome Signaling: IL-1-beta AlphaLISA Primary Screen. THP-1 LPS/ATP IL-1B secretion, AlphaLISA, 16 h; hits give low values. activity change, % at 57.5 µM. hit rate 4.7% among 360,000. AID 743279, 2014; in the data active = activity change below about -50%; inconclusive = mostly about -30% to -49%
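THP-1 cells pretreated 1 hr with compounds (up to 57.5 uM final), then stimulated with LPS (250 ng/mL final) plus ATP (1.25 mM final); secreted IL-1B measured by AlphaLISA after 16 hr, decreased signal indicating inhibition.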
Giardia killer: Small Molecules that selectively kill Giardia lamblia: qHTS; Giardia lamblia trophozoite viability; activity change, % at 7.66 µM, hits read low; hit rate 0.15% among 340,000; AID 540267, 2011; in the data active = activity change below about -80%; inconclusive = between about -30% and that limit;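 note: parasites exposed to compound for two days anaerobically before the ATP read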
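Each well holds 100 Giardia trophozoites and compound. After two days (48 hrs) at 37 deg C in anaerobic conditions, ATP is quantified by luminescence.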
Numbers stand for hits; - = inactive; ? = inconclusive; . = no result shown. Unless noted, calls come from the whole dose curve; as a rule, active = well fitted curve in the direction sought with a large enough effect; inconclusive = small, poorly fitted or top-dose-only effect, or another doubt; inactive = no such curve, though single readings can be large; an effect the other way counts as inactive or inconclusive.

SMILES | TGFb SMAD3 inh | HT1080-NT tox | HT1080 IDH1KD tx | HepG2 tox | IL-1B inflam inh | Giardia killer
Cc1ccc(NC(=O)CSc2ccc(Br)cc2)cc1S(=O)(=O)N1CCOCC1 | - | - | - | - | ? | -
N#C/C(=C/c1ccc(N2CCCC2)c([N+](=O)[O-])c1)c1nc2ccccc2[nH]1 | - | - | - | - | - | -
Nn1cnnc1N/N=C/c1ccc(Cl)c([N+](=O)[O-])c1 | ? | ? | 20.6µM | 11.2µM | - | -
Cc1ccc(-c2cc3nc(NCCc4ccncc4)n(C)c(=O)c3s2)cc1 | ? | ? | - | - | - | .
Cc1cccnc1NC(=S)NC(=O)c1cncc(Br)c1 | - | 7.94µM | 10µM | - | - | -
O=[N+]([O-])c1ccc(NN=Cc2ccccc2O)nc1 | ? | ? | 7.3µM | - | - | -
O=C1c2ccccc2-c2nc3ccccc3nc21 | - | - | - | - | - | -
C#Cc1ccc(NC(=O)C2(C)CCN2C(=O)Cc2ccc(C(C)(C)C)cc2)cc1 (stereo not drawn) | - | ? | 10µM | - | - | .
COc1cc2c(NC3CCN(C)CC3)nc(N3CCCN(C)CC3)nc2cc1OCCCC(C)C | 2.8µM | . | . | 3.5µM | . | .
CCCCN(CC)CCCNC(=O)C1CCN(c2ncnc3c2sc2cccc(F)c23)CC1 | ? | 20.6µM | 20.6µM | - | -97.2 | -
CCCCNC(=O)C1CC(=O)N(C2CCCCC2)C1 (stereo not drawn) | - | - | - | - | - | -
NC(=O)CC(NC(=O)c1ccc(Br)cc1)c1ccc(NCc2ccc(F)cc2)c([N+](=O)[O-])c1 (stereo not drawn) | - | - | - | - | - | -
O=C1NN(c2ccc(F)cc2)C(=O)/C1=C/c1cccs1 | - | - | - | - | -51 | -
O=C(CSc1nnc(Cc2cc(=O)[nH]c(=O)[nH]2)n1-c1ccc(F)cc1)NC1CCCC1 | - | - | - | - | - | -
Cc1nnc(NC(=O)c2nc(S(=O)(=O)Cc3ccccc3)ncc2Cl)s1 | ? | 15µM | 21µM | - | -103 | -
Oc1cc2c(cc1C(c1ccc(Cl)c(Cl)c1)N1CCCC1)OCO2 (stereo not drawn) | ? | ? | ? | - | -99 | -
CC(=O)NC1=NN(C(C)=O)C(C)(c2cccnc2)S1 (stereo not drawn) | - | - | ? | - | - | -
CN(C)c1ccc(CNC(=O)C2CCCN(S(=O)(=O)c3ccc4c(c3)CCCC(=O)N4)C2)cc1 (stereo not drawn) | ? | . | . | - | . | .
CCN1CCN(S(=O)(=O)c2ccc(Cl)c(C(=O)N(C)C(c3ccccc3)c3ccccc3)c2)CC1 | ? | - | - | - | -75 | -
COCCn1c(C)nc2oc3ccc(Br)cc3c(=O)c2c1=O | - | - | - | - | - | -
CC(C)c1nnc(NC(=O)CCC(=O)N2CCN(Cc3ccccc3)CC2)s1 | - | - | - | - | - | -
Nc1nc2c(Br)ccc(Br)c2cc1C(=O)NCc1cccc2ccccc12 | . | - | 16µM | . | - | .
COC(=O)CCC(=O)N(CCN(C(=O)CCC(=O)OC)c1ccccc1)c1ccccc1 | - | - | - | - | - | -
Cc1noc(C)c1C(=O)NCc1ccco1 | - | - | - | - | - | -
CN(CCc1ccccc1)C(=O)c1ccc(NC(=O)Cc2ccc(NC(=O)C3CCN(C(=O)C4CC4)CC3)cc2)cc1 | - | - | - | - | -56 | -
O=c1[nH]nc(-c2ccc(OCc3ccc(Cl)cc3Cl)cc2)o1 | - | - | - | - | - | -
CCCCCOc1ccc(/C(C)=N/NC2=NCCN2)cc1 | ? | - | - | - | -66 | -

From PubChem
